Measured values as given in publication PMC7862700, “An all-to-all approach to the identification of sequence-specific readers for epigenetic DNA modifications on cytosine”.

The sequences below were run against SPI1 (Homo sapiens, UniProt P17947 1-270) (assay: DAPPL (digital affinity profiling via proximity ligation, sequencing); 10 mM Tris-HCl pH 7.5, 50 mM NaCl, 1 mM DTT, 4% glycerol, room temperature, 30 min; GST-TFs on glutathione beads, 16-mer random dsDNA library, 0.1% formaldehyde crosslink after washing; high values mean tight binding). Conditions: protein: recombinant; tags: N-terminal GST; dsDNA, one strand shown.
Summary of the method: (§1)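 A tag-only sample was pooled with DNA-barcoded human transcription factors that had been expressed in yeast as GST fusions and captured on glutathione beads. The pools were incubated for 30 min at room temperature with 200 nmole of a random double-stranded 16-mer DNA library in Tris/NaCl/DTT/glycerol buffer, then washed, crosslinked with 0.1% formaldehyde, proximity-ligated (BsaI/T4 ligase, 1 h, 37 °C), PCR-amplified and sequenced on an Illumina NextSeq500. Binding signal is each hexamer's read frequency for a factor divided by its frequency for the tag-only sample.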

| Sequence | binding signal |
| --- | --- |
| TAGGGA | 1.05 fold enrichment (6-mer frequency, TF over GST control) |
| AGCGGA | 1.26 fold enrichment (6-mer frequency, TF over GST control) |
| GGGAAG | 1.51 fold enrichment (6-mer frequency, TF over GST control) |
| AGTGGA | 1.08 fold enrichment (6-mer frequency, TF over GST control) |
| AAGAGG | 1.56 fold enrichment (6-mer frequency, TF over GST control) |
| GTGTGC | 1.01 fold enrichment (6-mer frequency, TF over GST control) |
| AGTGAA | 1.26 fold enrichment (6-mer frequency, TF over GST control) |
| GAGGAA | 1.64 fold enrichment (6-mer frequency, TF over GST control) |
| AAAGAG | 1.45 fold enrichment (6-mer frequency, TF over GST control) |
| GGGGAA | 1.21 fold enrichment (6-mer frequency, TF over GST control) |
| AGAGGA | 1.22 fold enrichment (6-mer frequency, TF over GST control) |
| AGTGCG | 1.14 fold enrichment (6-mer frequency, TF over GST control) |
| AGTGAT | 1.06 fold enrichment (6-mer frequency, TF over GST control) |
| TGAGGA | 1.07 fold enrichment (6-mer frequency, TF over GST control) |

The sequences below were run against SPIB (Homo sapiens, UniProt Q01892 1-262) in the same assay as above. Conditions: protein: recombinant; tags: N-terminal GST; dsDNA, one strand shown.
SPIB, sequence (Q01892 whole entry): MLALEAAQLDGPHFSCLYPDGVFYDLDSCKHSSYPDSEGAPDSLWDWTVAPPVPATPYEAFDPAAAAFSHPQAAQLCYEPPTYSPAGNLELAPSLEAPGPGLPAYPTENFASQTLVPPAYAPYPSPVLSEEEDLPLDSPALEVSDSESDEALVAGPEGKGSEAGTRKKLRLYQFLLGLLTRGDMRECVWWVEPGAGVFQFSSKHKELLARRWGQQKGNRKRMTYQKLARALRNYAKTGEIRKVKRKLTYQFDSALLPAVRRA
Summary of the method: as §1

| Sequence | binding signal |
| --- | --- |
| GTGGTG | 1.02 fold enrichment (6-mer frequency, TF over GST control) |
| TCGCAG | 1.04 fold enrichment (6-mer frequency, TF over GST control) |
| AGCGTA | 1.02 fold enrichment (6-mer frequency, TF over GST control) |
| CGCTGA | 1.01 fold enrichment (6-mer frequency, TF over GST control) |

These sequences were tested against T1, ELK3 (Homo sapiens, UniProt P41970 1-407) in the same assay as above. Conditions: protein: recombinant; tags: N-terminal GST; dsDNA, one strand shown.
T1 sequence: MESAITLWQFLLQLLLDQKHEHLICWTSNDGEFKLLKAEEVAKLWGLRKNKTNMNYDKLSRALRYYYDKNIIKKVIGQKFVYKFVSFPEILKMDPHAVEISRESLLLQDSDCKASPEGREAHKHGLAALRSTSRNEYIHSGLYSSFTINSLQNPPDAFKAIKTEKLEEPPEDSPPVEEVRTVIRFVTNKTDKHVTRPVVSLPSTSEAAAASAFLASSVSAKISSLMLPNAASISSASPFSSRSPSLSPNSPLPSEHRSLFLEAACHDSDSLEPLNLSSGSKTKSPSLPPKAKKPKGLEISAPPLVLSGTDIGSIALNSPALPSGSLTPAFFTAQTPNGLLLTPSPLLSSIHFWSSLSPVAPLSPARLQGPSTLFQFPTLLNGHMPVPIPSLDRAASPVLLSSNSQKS
Summary of the method: as §1

| Sequence | binding signal |
| --- | --- |
| CCGTAG | 1.02 fold enrichment (6-mer frequency, TF over GST control) |
| CGGAAT | 1.01 fold enrichment (6-mer frequency, TF over GST control) |
| GCCACG | 1.03 fold enrichment (6-mer frequency, TF over GST control) |
| CGAGCG | 1.01 fold enrichment (6-mer frequency, TF over GST control) |
| AAACGT | 1.06 fold enrichment (6-mer frequency, TF over GST control) |

Each sequence was assayed against T2, FEV (Homo sapiens, UniProt Q99581 1-238) in the same assay as above. Conditions: protein: recombinant; tags: N-terminal GST; dsDNA, one strand shown.
T2 sequence: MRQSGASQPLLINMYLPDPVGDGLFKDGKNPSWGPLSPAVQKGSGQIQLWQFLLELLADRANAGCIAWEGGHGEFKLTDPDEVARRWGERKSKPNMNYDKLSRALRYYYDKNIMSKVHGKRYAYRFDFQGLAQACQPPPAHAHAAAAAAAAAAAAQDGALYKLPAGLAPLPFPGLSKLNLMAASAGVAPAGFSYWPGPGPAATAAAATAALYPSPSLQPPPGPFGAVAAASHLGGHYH
Summary of the method: as §1

| Sequence | binding signal |
| --- | --- |
| GGACCG | 1.12 fold enrichment (6-mer frequency, TF over GST control) |
| CGGACA | 1 fold enrichment (6-mer frequency, TF over GST control) |
| CGGCCG | 1.03 fold enrichment (6-mer frequency, TF over GST control) |

Each sequence was assayed against T3, ETV7 (Homo sapiens, UniProt Q9Y603 1-341) in the same assay as above. Conditions: protein: recombinant; tags: N-terminal GST; dsDNA, one strand shown.
T3 sequence: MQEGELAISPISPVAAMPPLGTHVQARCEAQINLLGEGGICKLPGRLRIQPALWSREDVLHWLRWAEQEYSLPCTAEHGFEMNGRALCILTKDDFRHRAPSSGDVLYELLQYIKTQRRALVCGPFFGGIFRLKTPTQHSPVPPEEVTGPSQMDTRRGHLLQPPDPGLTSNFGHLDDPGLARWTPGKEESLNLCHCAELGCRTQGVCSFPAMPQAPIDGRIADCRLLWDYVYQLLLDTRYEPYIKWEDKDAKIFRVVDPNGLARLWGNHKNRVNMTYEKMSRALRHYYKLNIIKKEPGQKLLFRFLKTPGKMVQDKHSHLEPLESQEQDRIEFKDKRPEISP
Summary of the method: as §1

| Sequence | binding signal |
| --- | --- |
| GGGTAC | 1 fold enrichment (6-mer frequency, TF over GST control) |
| ACGGGT | 1.01 fold enrichment (6-mer frequency, TF over GST control) |
| GTGGTG | 1 fold enrichment (6-mer frequency, TF over GST control) |
| AAAGTG | 1.04 fold enrichment (6-mer frequency, TF over GST control) |
| CACGGT | 1 fold enrichment (6-mer frequency, TF over GST control) |
| GCGCGG | 1.01 fold enrichment (6-mer frequency, TF over GST control) |
| CAGCGA | 1.01 fold enrichment (6-mer frequency, TF over GST control) |
| GCCACG | 1.03 fold enrichment (6-mer frequency, TF over GST control) |

The sequences below were run against T4, ELF5 (Homo sapiens, UniProt Q9UKW6-2 1-255) in the same assay as above. Conditions: protein: recombinant; tags: N-terminal GST; dsDNA, one strand shown.
T4 sequence: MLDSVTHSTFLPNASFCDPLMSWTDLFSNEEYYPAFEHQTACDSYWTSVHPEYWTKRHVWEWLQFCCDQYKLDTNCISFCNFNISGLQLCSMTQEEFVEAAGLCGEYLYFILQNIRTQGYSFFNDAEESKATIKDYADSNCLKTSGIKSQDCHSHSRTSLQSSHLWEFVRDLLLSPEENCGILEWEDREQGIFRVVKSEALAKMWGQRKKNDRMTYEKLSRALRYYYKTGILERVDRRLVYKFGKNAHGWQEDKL
Summary of the method: as §1

| Sequence | binding signal |
| --- | --- |
| CGGGAA | 1.06 fold enrichment (6-mer frequency, TF over GST control) |
| AGCAGG | 1.02 fold enrichment (6-mer frequency, TF over GST control) |
| GGGAAG | 1.24 fold enrichment (6-mer frequency, TF over GST control) |
| AGTAGT | 1.07 fold enrichment (6-mer frequency, TF over GST control) |
| GGGATG | 1.01 fold enrichment (6-mer frequency, TF over GST control) |
| TCCAGG | 1.01 fold enrichment (6-mer frequency, TF over GST control) |
| CAAGGA | 1.03 fold enrichment (6-mer frequency, TF over GST control) |
| GAGGAA | 1.11 fold enrichment (6-mer frequency, TF over GST control) |
| GGAAGG | 1 fold enrichment (6-mer frequency, TF over GST control) |
